# HT1080 IDH1KD tx = HT-1080 IDH1 knockdown cell toxicity (counter line); HT-1080 IDH1 knockdown viability, ATP luminescence, 48 h; Potency, µM (highest dose often 46.1 µM), most hits filed as cytotoxic; hit rate 2% among 360,000
#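 Using the IDH1-knockdown HT-1080 line run in the same batch and compound series as the NT line, viability after 48 h at 37 °C was determined by CellTiter-Glo luminescence and expressed as % activity.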
# ATXN2 expr inh = ATXN2 expression inhibition. HEK-293 ATXN2-luciferase reporter, luminescence, 24 h. Potency, µM (highest dose often 57 µM), most hits filed as inhibitors. hit rate 0.72% among 360,000; note: nearly all actives have a fitted effect of over 55% in size
#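 ATXN2-luciferase reporter cells (luciferase flanked by upstream and downstream ATXN2 gene portions) were treated 24 h at 37 °C with compounds at up to 57 uM. SteadyGlo luminescence gave expression; GF-AFC fluorescence gave viability.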
# TGFb SMAD3 inh = blocks TGF-b signaling | HepG2 CAGA-GFP TGF-b/SMAD3 reporter, GFP fluorescence, 18 h; TGF-beta stimulated, 500 pg/mL final | Potency, µM (top dose mostly 46.1 µM), most hits filed as inhibitors | hit rate 1.2% among 410,000; note: nearly all actives have a fitted effect of over 65% in size
#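 HEPG2 CAGA-GFP, 1000 cells/well; 2 h settle, 37 C; cpd via pin tool; TGF-b 500 pg/mL final; 18 h, 37 C; GFP imaging ex488/em500-530; %Activity normalised to -TGF-b and +DMSO controls; CRC fit, curve class.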
# S2 tox = cell viability loss in ATXN counter-screen; S2 cells (HEK-293 line with an ATXN2-luciferase reporter) viability, CellTiter-Fluor protease fluorescence, 24 h; Potency, µM (titrated, usually from 56.7 µM), usual class: cytotoxic; hit rate 0.49% among 400,000; note: nearly all actives have a fitted effect of over 40% in size
# HT1080NT lethal = kills 2HG-producing HT-1080-NT fibrosarcoma cells | HT-1080-NT fibrosarcoma viability, CellTiter-Glo ATP luminescence, 48 h | Potency, µM (doses to about 46.1 µM), most hits filed as cytotoxic | hit rate 1.6% among 360,000 | AID 686970;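 note: NT is the 2HG producing partner of a matched IDH1 knockdown line; nearly all actives have a fitted effect of over 55% in size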
#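 Compounds were tested in concentration-response format on HT-1080-NT cells for 48 hours at 37 degrees C. Cell viability came from CellTiter-Glo luminescence; curves were classified by r2, response magnitude and activity.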
# HepG2 viability = HepG2 cytotoxicity, counter-screen for TGF-b inhibitors | HepG2 CAGA-GFP viability, ATP luminescence, 18 h | Potency, µM (series often up to 46.1 µM), hits mostly cytotoxic | hit rate 0.76% among 410,000 | AID 588856
#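 CellTiter-Glo luminescence gave cytotoxicity after 18 hours at 37 degrees C. The cells were HepG2 CAGA-GFP in 1% FBS DMEM, stimulated with 500 pg/mL TGF-beta after compound addition. %Activity was normalised to no-cell wells (complete cell-killing) and DMSO (no toxicity), and curves were fitted and classified.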
# Hits are given with their value; – = inactive; ? = inconclusive; · = no result given; ! = not active in a repeat. This is a sample that favours compounds with a hit; in the whole collection about 3.9% have one here. Calls come from the whole dose curve; as a rule, active = well fitted curve in the direction sought with a large enough effect; inconclusive = small, poorly fitted or top-dose-only effect, or another doubt; inactive = no such curve, though single readings can be large; an effect the other way counts as inactive or inconclusive.
SMILES,HT1080 IDH1KD tx,ATXN2 expr inh,TGFb SMAD3 inh,S2 tox,HT1080NT lethal,HepG2 viability
CNCC(=O)Nc1ccc(Cl)c(C(F)(F)F)c1,–,–,–,–,–,–
N/C(=N\OC(=O)c1ccccc1Cl)c1ccccn1,?,15.8µM,–,–,?,–
CCN(CC)CCCN=C1N[C@@H](c2cccc(C(F)(F)F)c2)C(C(=O)OC)=C(C)N1CC,?,?,?,22µM,?,–
O=C(O)c1ccc(C=NNC(=O)c2cccc3ccccc23)cc1,–,–,–,–,–,–
C=CCC[C@@H](Cc1ccc(F)cc1)C(=O)OC[C@H]1CCCN1C(=O)[C@@H](CC=C)CC(=O)N[C@H](CO)Cc1ccccc1,–,?,?,?,–,–
CC(O)(c1cccc(F)c1)c1nc(-c2cc(F)cc(F)c2)cs1 (configuration not stated),?,–,11µM,?,?,–
Cc1cc(C)cc(NC(=O)CNC(c2ccccc2)c2ccccc2)c1,–,–,–,–,–,–
CCOC(=O)c1c(C)c(-c2ccccc2)n(CC(=O)NC(CC)Cc2ccccc2)c1C (configuration not stated),·,–,–,–,·,–
COc1cc(-c2cnc3c(NC=O)cc(-c4cccc(C(F)(F)F)c4)cn23)cc(OC)c1OC,?,28.2µM,?,?,?,–
N#CCCn1cc(C(=O)Nc2ccccc2Br)c(-c2cc3ccccc3o2)n1,–,–,–,?,–,–
CCc1ccccc1N(CC)C(=O)C(=O)Nc1ccc2nc3n(c(=O)c2c1)CCCCC3,·,–,–,?,·,–
Cc1nc(-c2ccc(S(=O)(=O)N(C)Cc3ccccc3)cc2)co1,·,?,–,–,·,–
CC(C)Oc1ccc(CNC(=O)Cn2nc(N3CCN(c4ccccc4)CC3)ccc2=O)cc1,·,–,?,–,·,–
Cc1ccc2c(=O)cc(C(=O)N(Cc3ccc(N(C)C)cc3)C3CCS(=O)(=O)C3)oc2c1 (configuration not stated),·,–,–,–,·,–
O=C1NC[C@H](CCCCN2C[C@H](Cc3ccccc3)N(CC3CCCCC3)C(=O)C2=O)N(CC2CCCCC2)C1=O,?,–,·,14.1µM,–,·
COc1ccc2cc(CN(CC3CCCO3)C(=O)Nc3ccccc3OC)c(=O)[nH]c2c1 (configuration not stated),2.31µM,–,–,?,2.59µM,–
CCC1=NN(C(=O)c2cccc(Br)c2)C(O)(c2ccc(Br)cc2)C1 (configuration not stated),18µM,?,8.9µM,?,?,–
CCN(CCCNC(=O)CSc1cc(=O)n(C)c2cc(Cl)ccc12)c1ccccc1,·,–,?,–,·,–
Cc1cccc(C)c1OCCn1c(CCNC(=O)C2CCCCC2)nc2ccccc21,·,·,12.6µM,·,·,–
Cc1cc(N=Nc2c(O)c3ccccc3[nH]c2=O)ccc1N=Nc1ccc(C(=O)N(C)C)cc1,–,·,12.6µM,–,–,–
COc1ccc(N2CCN(CCCNC(=O)c3ccc4nc(CCc5ccccc5)oc4c3)CC2)cc1,·,·,–,·,·,–
O=C(NCc1ccccc1)C(=O)NCC1COc2ccccc2O1 (configuration not stated),10.3µM,–,–,?,16.4µM,–
CCOC(=O)c1c(C)oc2ncnc(Nc3ccc(OC)cc3OC)c12,·,–,–,–,·,–
CCOC(=O)c1sc2nc(C)nc(NCc3ccc(F)cc3)c2c1C,21µM,?,?,–,18µM,–
Cn1cc(CN2CCCC(C(=O)c3ccc(-c4ccccc4)c(F)c3)C2)cn1 (configuration not stated),16.4µM,·,–,–,23.1µM,–
SMILES,HT1080 IDH1KD tx,ATXN2 expr inh,TGFb SMAD3 inh,S2 tox,HT1080NT lethal,HepG2 viability
CC=C1COC(C(=O)NCCOCCO)(C(F)(F)F)C=C1C=C(C)C (configuration not stated),·,·,?,·,·,–
CSc1nnc(CNC(=O)/C=C/c2ccccc2Cl)n1-c1ccc(F)cc1,·,·,·,–,·,·
Clc1cccc(C(c2ccc3nc[nH]c3c2)n2ccnc2)c1 (configuration not stated),·,–,·,–,·,·
CCOc1ccc(S(=O)(=O)Nc2cccc(-c3ccc(OCC)nn3)c2)cc1,·,–,–,?,·,–
O=C(CSc1nc2ccccc2n1Cc1cccc(F)c1)N1CCN(c2ccc(F)cc2)CC1,·,–,–,–,·,–
Cc1ccc(NC(=O)c2cc(S(=O)(=O)NCCc3ccccc3)ccc2F)cc1Cl,16µM,–,–,–,16µM,–
CC(C)C1Nc2c(O)cc(Cl)c([N+](=O)[O-])c2C2C=CCC21 (configuration not stated),?,?,12.6µM,?,?,–
CCN(CC)CCNC(=O)c1cn(-c2ccccc2)nc1-c1cccs1,–,–,–,–,–,–
CC(C)(C)n1ncc2c(=O)n(Cc3ccc(SC(F)(F)F)cc3)cnc21,·,·,16µM,·,·,–
Cc1ccc(C)c(NC(=O)c2cc(S(=O)(=O)NCCc3ccccc3)ccc2F)c1,·,?,?,?,·,–
COc1ccc(-c2cc(NC(C)=O)c3ncc(-c4cccc(C(F)(F)F)c4)n3c2)c(OC)c1,?,–,?,?,–,–
COC(CNC(=O)c1ccc2c3c(onc13)-c1ccccc1C2=O)OC,?,?,11µM,·,23µM,–
CC(=O)Nc1cc(-c2ccc(N3CCN(C)CC3)cc2)cn2c(-c3ccccc3)cnc12,21µM,?,–,?,?,–
COc1ccc(C(=O)Nc2nc3ccccc3[nH]2)cc1,?,?,–,–,?,–
Clc1cccc(N2CCN(c3nc4ccccc4n4cnnc34)CC2)c1,·,–,–,–,·,–
CC(C)(Cc1ccc2ccccc2c1)NC[C@@H](O)COc1cccc(Cl)c1C#N,·,–,·,·,·,·
Cn1cnc2c1c(=O)[nH]c(=O)n2C,·,30.6µM!,·,–,·,·
COCCNC(=O)c1cccc(OC2CCN(Cc3ccc(C(=O)OC)cc3)CC2)c1,–,–,–,–,–,–
CCCCCCCn1c(=N)n(CC(O)c2ccco2)c2ccccc21 (configuration not stated),23µM,?,?,–,16µM,22µM
CC(C)C[C@@H](CN1CCC[C@@H]1CN1C(=S)NC[C@@H]1Cc1ccc(O)cc1)N1C[C@H](Cc2ccc(O)cc2)N(CCc2ccccc2)C1=S,?,–,13µM,28µM,26µM,–
CCOC(=O)C1=C[C@]2(CC)CCCN3CCc4c(n1c1ccccc41)[C@@H]32,–,31µM!,–,?,–,–
O=C1c2cc(F)ccc2-n2c1nc1ccccc1c2=O,?,?,?,–,?,1.1µM
CC(C)C[C@H]1CNC(=S)N1C[C@H]1CCCN1C[C@H](Cc1ccc(O)cc1)N1C[C@H](Cc2ccc(O)cc2)N(CC2CCCCCC2)C1=S,13µM,18µM,?,13µM,12µM,13µM
